Molecules are shown by their SMILES. The panel holds about 83,000 compounds, 20% with a hit somewhere; the sample as a whole holds those more often.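 Single-dose data. Exposure time 48 hours. Values below 10 considered active.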 Calls of active or inactive are those of the source.

This assay relates to NCI-H23 lung. Nature of the assay: NCI-60 one-dose screen, 48 h (100 = growth as untreated, 0 = no growth, -100 = all killed). The settings on record: 10 µM unless noted.
Regarding `COc1cc2c(=O)n(C3CCCCCCC3)c3c4cc[nH]c4ncc3c2cc1OC`, the growth is 57.5% (inactive). Then `C1CCC([PH+](C2CCCCC2)C2CCCCC2[PH+](C2CCCCC2)C2CCCCC2)CC1.[Au].[CH-]1CCCCC1CC1CCCC[N-]1` (stereo not given), with -46.3% (active). `CCCCN1CCCC[C@@H]1C(=O)N[C@H](C(=O)N(C)[C@H](C[C@@H](OC(C)=O)c1nc(C(=O)NC2CCC(C(=O)OC)CC2)cs1)C(C)C)C(C)C` (stereo not given in full): the growth was 48.4% (inactive). For `CS(=O)(=O)CCN1CC2CCCC(C2)C1` the value was 99.7% (inactive); for `COC(=O)[C@@H](C)C[C@H](Cc1ccccc1)NC(=O)c1nc([C@@H](C[C@H](C(C)C)N(C)C(=O)[C@@H](NC(=O)[C@H]2CCCCN2C)C(C)C)OC(C)=O)sc1C(C)C`, 24.6% (inactive); for `C=CC[Se]C(=O)c1ccccc1OC(C)=O`, -21.6% (active). As to `CC(C)[C@@H]1NC(=O)[C@]2(C)CSC(=N2)c2csc(n2)CNC(=O)C[C@@H](/C=C/CCS)OC1=O`, the growth was 8.6% (active). As to `Clc1cccc(Cl)c1Cl`, the growth is 102% (inactive). For `O=C(CC1(O)C(=O)Nc2ccc(Cl)cc21)c1ccc(C(=O)NCC2CCC3(CC2)OOC2(CCCCC2)OO3)cc1` (stereo not given) the value was 32.1% (inactive). For `COc1ccc(C(O)(C(=O)O)c2ccc(OC)cc2)cc1`, the growth was 89.8% (inactive). Consider `CCn1c2ccccc2c2cc(C(=O)c3ccc(C)c4ccccc34)ccc21`, for which the growth was 5.37% (active). Then `COC(=O)[C@]12CCC(C)(C)C[C@H]1[C@H]1C(=O)C[C@@H]3[C@@]4(C)C[C@@]5(CC(C)(C)[C@@H]4CC[C@@]3(C)[C@]1(C)CC2)OO[C@@](C)(C(F)(F)F)O5`, with 89% (inactive); and `CC[C@]12C=CCN3CC[C@@]4(c5ccc(OC)cc5N(C)[C@H]4[C@@](O)(C(=O)OC)[C@@H]1OC(=O)CCCC[P+](c1ccccc1)(c1ccccc1)c1ccccc1)[C@@H]32`, with 6.4% (active); and `CCCCCCCCOC(=O)CCN1CC1`, with 111% (inactive). Then `CC1[C@H](C)OC(=O)CC(O)CC(O)CC(O)CCC(O)C(O)C[C@]2(O)CC(O)C(C(=O)O)C(CC(OC3O[C@H](C)[C@@H](O)[C@H](N)[C@@H]3O)/C=C/C=C/C=C/C=C/CC/C=C/C=C/[C@H](C)[C@H]1O)O2` (stereo not given in full), with 90.8% (inactive); and `c1cc2c(c3c1CCNC3)OCO2`, with 94.8% (inactive); and `Cc1ccc(N2COOC3(OOC2)C2CC4CC(C2)CC3C4)cc1`, with 89.5% (inactive). For `O=C(CC1(O)C(=O)N(Cc2ccccc2)c2ccc(Br)cc21)c1ccc(C(=O)NCC2CCC3(CC2)OOC2(CCCCC2)OO3)cc1` (stereo not given) the value was -74.3% (active).

Consider `C[C@@H]1C[C@@]2(C)[C@@H](CC[C@@H]3[C@@H]2CC[C@]2(C)C(=O)CC[C@@H]32)CC1=O`, for which the growth is 104% (inactive). Take `CCN(CC)c1ccc2c(c1)OC(N)=C(C#N)C2c1cc(OC)c2c(c1)OCO2` (stereo not given): the growth was 17.8% (inactive). Then `O=P(Oc1ccc(Cl)cc1)(N1CC1)N1CC1`, with 65.4% (inactive). Then `O=[N+]([O-])c1cc(I)cc([N+](=O)[O-])c1`, with 95.9% (inactive); and `CC(=O)O[C@H](C[C@H](C(C)C)N(C)C(=O)[C@@H](NC(=O)[C@H]1CCCCN1C)C(C)(C)C)c1nc(C(=O)N[C@@H](Cc2ccccc2)C[C@H](C)C(=O)O)cs1`, with 37.8% (inactive). For `CC[C@H](C)[C@H](NC(=O)[C@H]1CCCCN1C)C(=O)N(C)[C@H](C[C@@H](O)c1nc(C(=O)N[C@@H](Cc2ccccc2)C[C@H](C)C(=O)O)cs1)C(C)C` the value was 94.8% (inactive); for `CN1CCC(O)(c2ccc(F)cc2)C(C(=O)c2ccc(F)cc2)C1` (stereo not given), 99.3% (inactive); for `O=C1NC(=O)C(=Cc2cccn2CCCCCn2c3ccccc3c(=O)c3ccccc32)C(=O)N1`, 96.3% (inactive). As to `COC(=O)[C@@H](C[C@H](Cc1ccccc1)NC(=O)c1csc([C@@H](C[C@H](C(C)C)N(C)C(=O)[C@@H](NC(=O)[C@H]2CCCCN2C)C(C)C)OC(C)=O)n1)NC(=O)OCc1ccccc1`, the growth was 35.1% [9.5 µM] (inactive). With `CN(C)CCCOc1ccc2c(c1)c(C(=O)C(=O)NCCO)cn2Cc1ccccc1`, the growth is 95.6% (inactive). For `COc1cc(C=Nc2cc(Cl)cc(Cl)c2)ccc1N(CCCl)CCCl` the value was 80.1% (inactive); for `CCOC(=O)N[C@H]1CCc2c(Br)c(OC)c(OC)c(OC)c2-c2ccc(SC)c(=O)cc21`, 31.2% (inactive).

The values above are taken from PubChem BioAssay (NCI).
